This passage reports log2 fold change results from the supplement of paper PMC10849652.

The full data set covers some 8,800 targets. This sample favours those with a hit. About 0.5% of all pairs of compound and target were hits. Unmarked numbers belong to inactive results.

Sequence of UniProt Q9BZF3 (Q9BZF3 whole entry, looked up): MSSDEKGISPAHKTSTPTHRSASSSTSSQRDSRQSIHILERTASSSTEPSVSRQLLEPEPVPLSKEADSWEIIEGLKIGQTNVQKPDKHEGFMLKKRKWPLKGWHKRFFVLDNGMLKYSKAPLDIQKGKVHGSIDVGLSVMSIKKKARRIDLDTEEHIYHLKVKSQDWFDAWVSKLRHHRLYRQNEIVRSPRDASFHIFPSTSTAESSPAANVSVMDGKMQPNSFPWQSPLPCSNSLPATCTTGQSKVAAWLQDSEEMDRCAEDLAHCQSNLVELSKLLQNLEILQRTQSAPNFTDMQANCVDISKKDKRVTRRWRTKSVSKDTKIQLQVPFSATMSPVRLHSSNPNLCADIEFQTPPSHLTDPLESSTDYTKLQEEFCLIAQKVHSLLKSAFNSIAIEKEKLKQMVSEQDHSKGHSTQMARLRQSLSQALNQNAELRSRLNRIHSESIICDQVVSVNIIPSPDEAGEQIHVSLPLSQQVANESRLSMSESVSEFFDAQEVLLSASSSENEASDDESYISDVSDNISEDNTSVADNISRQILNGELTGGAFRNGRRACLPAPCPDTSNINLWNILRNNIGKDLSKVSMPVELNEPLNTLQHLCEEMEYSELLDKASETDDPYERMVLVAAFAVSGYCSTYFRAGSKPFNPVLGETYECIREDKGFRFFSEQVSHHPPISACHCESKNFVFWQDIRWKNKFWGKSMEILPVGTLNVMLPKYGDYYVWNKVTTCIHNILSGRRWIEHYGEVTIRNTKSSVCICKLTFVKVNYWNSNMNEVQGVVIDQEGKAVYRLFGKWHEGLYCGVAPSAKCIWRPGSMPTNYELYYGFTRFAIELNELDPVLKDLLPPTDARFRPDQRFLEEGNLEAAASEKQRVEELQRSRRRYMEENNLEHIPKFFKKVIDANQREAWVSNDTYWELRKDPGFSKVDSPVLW
Sequence of UniProt Q9UDX5 (Q9UDX5 whole entry, looked up): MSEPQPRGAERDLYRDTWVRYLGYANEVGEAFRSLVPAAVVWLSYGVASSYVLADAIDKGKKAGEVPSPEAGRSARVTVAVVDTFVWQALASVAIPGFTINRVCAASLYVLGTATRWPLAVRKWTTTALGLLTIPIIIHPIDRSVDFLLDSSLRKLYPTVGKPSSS
Sequence of UniProt Q5SRE5 (Q5SRE5 whole entry, looked up): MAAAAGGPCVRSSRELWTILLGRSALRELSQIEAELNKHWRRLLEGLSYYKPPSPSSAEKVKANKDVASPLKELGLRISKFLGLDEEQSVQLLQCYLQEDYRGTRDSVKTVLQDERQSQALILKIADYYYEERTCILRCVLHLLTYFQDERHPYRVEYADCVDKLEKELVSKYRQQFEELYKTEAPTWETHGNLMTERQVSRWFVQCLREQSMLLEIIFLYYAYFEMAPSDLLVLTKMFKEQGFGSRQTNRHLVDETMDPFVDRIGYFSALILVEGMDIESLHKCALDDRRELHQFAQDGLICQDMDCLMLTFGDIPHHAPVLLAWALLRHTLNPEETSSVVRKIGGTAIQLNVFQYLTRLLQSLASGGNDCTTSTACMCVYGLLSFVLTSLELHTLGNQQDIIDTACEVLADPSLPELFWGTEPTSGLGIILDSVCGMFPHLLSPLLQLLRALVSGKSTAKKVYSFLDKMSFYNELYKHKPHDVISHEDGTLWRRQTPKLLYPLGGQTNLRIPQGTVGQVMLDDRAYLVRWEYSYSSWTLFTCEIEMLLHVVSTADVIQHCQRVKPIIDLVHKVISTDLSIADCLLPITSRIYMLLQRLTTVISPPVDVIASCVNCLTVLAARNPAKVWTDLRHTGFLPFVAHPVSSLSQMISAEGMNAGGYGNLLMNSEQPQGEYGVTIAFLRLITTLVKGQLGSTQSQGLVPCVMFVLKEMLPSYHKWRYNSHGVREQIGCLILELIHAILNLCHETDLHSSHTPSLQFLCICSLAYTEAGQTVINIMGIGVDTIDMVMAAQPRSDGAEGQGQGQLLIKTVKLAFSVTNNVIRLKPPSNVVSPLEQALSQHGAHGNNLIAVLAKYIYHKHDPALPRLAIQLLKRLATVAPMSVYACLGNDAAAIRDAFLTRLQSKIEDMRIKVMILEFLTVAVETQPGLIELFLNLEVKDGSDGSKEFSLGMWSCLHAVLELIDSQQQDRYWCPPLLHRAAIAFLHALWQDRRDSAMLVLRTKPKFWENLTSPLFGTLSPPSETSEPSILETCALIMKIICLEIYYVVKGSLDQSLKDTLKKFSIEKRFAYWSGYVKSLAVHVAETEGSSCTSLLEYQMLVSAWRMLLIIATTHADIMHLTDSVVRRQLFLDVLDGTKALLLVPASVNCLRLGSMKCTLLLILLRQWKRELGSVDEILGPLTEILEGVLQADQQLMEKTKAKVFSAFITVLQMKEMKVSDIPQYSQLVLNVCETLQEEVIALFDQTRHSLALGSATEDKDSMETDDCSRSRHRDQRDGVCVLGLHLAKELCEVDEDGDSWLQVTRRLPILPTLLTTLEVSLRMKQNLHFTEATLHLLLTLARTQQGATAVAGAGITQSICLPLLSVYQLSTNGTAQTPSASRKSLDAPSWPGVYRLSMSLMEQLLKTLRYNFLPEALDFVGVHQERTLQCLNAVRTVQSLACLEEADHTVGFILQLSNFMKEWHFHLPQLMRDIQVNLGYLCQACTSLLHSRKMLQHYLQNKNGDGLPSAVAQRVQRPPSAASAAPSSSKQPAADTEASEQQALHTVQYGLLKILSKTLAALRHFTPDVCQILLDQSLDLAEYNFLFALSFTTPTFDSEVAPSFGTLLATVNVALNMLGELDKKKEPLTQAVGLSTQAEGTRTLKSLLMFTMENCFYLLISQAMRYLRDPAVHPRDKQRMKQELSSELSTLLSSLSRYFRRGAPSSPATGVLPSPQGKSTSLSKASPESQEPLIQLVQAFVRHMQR
Sequence of UniProt Q9BXW6 (Q9BXW6 whole entry, looked up): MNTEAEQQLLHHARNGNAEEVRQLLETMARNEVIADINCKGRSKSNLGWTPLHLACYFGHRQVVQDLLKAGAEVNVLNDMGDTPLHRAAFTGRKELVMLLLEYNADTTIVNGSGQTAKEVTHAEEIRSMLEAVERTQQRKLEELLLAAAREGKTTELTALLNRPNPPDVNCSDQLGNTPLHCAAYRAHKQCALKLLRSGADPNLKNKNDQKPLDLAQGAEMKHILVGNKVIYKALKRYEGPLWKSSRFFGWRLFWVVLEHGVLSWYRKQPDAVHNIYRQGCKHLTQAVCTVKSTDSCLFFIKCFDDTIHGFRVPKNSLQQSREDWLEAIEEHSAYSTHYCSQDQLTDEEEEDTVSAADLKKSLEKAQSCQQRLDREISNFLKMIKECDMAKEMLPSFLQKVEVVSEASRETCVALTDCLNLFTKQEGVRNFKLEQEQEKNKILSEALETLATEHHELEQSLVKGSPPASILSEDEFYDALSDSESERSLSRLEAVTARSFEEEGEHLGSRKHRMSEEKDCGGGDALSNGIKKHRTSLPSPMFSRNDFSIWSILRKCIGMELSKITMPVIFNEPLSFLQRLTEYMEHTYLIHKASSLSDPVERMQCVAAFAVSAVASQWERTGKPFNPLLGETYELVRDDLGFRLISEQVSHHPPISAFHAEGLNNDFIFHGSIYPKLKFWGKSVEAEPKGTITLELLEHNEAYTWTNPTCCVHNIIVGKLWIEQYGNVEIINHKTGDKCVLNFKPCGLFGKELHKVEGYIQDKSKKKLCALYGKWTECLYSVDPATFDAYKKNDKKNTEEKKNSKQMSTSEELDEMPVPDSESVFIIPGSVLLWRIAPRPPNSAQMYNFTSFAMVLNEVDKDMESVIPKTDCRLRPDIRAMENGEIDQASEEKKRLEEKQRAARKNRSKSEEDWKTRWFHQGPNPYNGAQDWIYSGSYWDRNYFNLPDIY
Sequence of UniProt O60313 (O60313 whole entry, looked up): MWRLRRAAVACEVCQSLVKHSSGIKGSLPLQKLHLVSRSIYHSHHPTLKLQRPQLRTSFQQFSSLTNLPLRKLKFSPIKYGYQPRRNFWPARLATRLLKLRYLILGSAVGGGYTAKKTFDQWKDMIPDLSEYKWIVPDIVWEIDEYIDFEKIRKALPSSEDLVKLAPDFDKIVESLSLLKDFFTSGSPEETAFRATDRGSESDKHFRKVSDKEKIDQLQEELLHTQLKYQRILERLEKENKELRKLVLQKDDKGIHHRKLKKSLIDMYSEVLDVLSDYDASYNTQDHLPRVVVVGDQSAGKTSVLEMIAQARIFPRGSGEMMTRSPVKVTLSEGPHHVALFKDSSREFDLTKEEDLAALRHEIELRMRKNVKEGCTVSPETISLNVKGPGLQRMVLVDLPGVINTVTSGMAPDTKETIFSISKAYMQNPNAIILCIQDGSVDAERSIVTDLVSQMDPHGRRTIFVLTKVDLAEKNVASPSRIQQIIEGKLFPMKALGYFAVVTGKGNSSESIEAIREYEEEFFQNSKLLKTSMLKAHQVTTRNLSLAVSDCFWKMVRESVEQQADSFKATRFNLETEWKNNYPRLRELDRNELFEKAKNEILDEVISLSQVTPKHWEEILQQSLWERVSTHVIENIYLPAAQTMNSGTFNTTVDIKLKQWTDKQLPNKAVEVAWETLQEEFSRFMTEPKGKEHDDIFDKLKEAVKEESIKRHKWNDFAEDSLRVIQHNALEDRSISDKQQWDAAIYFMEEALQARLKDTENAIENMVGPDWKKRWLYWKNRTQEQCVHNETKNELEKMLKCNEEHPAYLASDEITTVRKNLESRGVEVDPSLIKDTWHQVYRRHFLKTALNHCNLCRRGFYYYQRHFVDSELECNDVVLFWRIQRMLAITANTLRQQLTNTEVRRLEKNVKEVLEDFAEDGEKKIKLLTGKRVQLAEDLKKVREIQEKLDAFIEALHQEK
Sequence of UniProt O60829 (O60829 whole entry, looked up): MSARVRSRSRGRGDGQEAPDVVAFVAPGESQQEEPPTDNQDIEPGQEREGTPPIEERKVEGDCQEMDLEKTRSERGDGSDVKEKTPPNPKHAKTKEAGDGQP
Sequence of UniProt O00483 (O00483 whole entry, looked up): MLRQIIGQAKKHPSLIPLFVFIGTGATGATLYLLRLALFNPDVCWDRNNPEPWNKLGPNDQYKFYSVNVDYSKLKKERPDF
Sequence of UniProt P03928 (P03928 whole entry, looked up): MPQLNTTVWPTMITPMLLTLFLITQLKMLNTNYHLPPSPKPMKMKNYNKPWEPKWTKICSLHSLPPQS

Compound in the first assay: C1=CC=C(C=C1)[C@H](COC2=CC3=C(C=C2)NC(=O)N3)NC(=O)C4=CC=CN(C4=O)CC5=CC(=C(C=C5)F)F
The assay can be described thus: log2 fold change, soluble protein after heating vs DMSO (PISA); higher = thermal stabilisation; K562 lysate, 10 uM; active = over 0.2 and 3.5 SD of the protein, either way, in both replicates (recomputed). A digest of the protocol: (§1)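 K562 pellets were dounce-homogenised in PBS pH 7.4 containing 1 mM MgCl2, and the crude extract, at 1 mg/mL protein, was exposed to 10 μM compound for 30 min. Aliquots were heated for 3 min across 48°C-58°C, pooled, brought to 0.5% NP-40 at 4°C and spun at 21,000xg for 90 min, with the supernatant taken as soluble protein. TMTpro 16plex LC-MS/MS with equalised channel sums quantified that protein. Values are log-two fold changes in thermal stability relative to solvent controls, taken from duplicates.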
On to OSBPL1A (UniProt Q9BXW6), for which the log2 fold change was -0.089. Regarding MT-ATP8 (UniProt P03928), the log2 fold change was -0.057. Still for that read-out and setting: the value for PAXBP1 (UniProt Q9Y5B6) was -0.004.

Compound in a further assay: CC1=C(SC2=C1C(=N[C@H](C3=NN=C(N32)C)CC(=O)N)C4=CC=C(C=C4)Cl)C
Described as above. A digest of the protocol: as §1
With MYO10 (UniProt Q9HD67), the log2 fold change is 0.104.

With MYCBP2 (UniProt O75592), the log2 fold change was -0.003. OPA1 isoform 2 (UniProt O60313): the log2 fold change was 0.021. On the same count and under the same terms, the value for NSA2 (UniProt O95478) was -0.135. On the same count and under the same terms, the value for NR2C2 isoform 2 (UniProt P49116) was -0.08.

For the target NDUFA4 (UniProt O00483), the log2 fold change is -0.048. On to NSUN7 (UniProt Q8NE18), for which the log2 fold change is -0.046.

Turning to PAGE4 (UniProt O60829), the log2 fold change was -0.11.

For NUP188 (UniProt Q5SRE5), the log2 fold change was -0.009. The same measure, in the same setting: in the case of MYOM1 (UniProt P52179) it was 0.088; in that of NR2F2 (UniProt P24468), -0.117; in that of NRIP1 (UniProt P48552), 0.112. Still for that read-out and setting: the value for OGFR (UniProt Q9NZT2) was 0.001; that for NNT (UniProt Q13423) was 0.052; that for P2RY1 (UniProt P47900) was 0.163. On to MTFP1 (UniProt Q9UDX5), for which the log2 fold change is -0.058. In the case of NFKBIE (UniProt O00221), the log2 fold change was -0.068. Consider NPLOC4 (UniProt I3L3I1), for which the log2 fold change was 0.2.

Take OSBPL6 isoform 5 (UniProt Q9BZF3): the log2 fold change is -0.023. On the same count and under the same terms, in the case of NDC1 (UniProt Q9BTX1) it was -0.055.
